Experimental data: PubChem BioAssay (EPA / NIEHS)
Inconclusive results are not listed. Activity calls are given as the source filed them. Rule for the calls, unless noted: active = hit-call score of the fitted dose curve at least 0.9, where 1 is the maximum; inconclusive = response in the unintended direction; inactive = score below 0.9.

Columns and labels:
[1] = target: Cellular tumor antigen p53 (Homo sapiens) (UniProt P04637); assay: TOX21_p53_BLA_p2_ratio: Tox21 HCT-116 p53 Agonism Beta-lactamase Assay, Ratio, Phase 2 (AID 2283592)
Sequence of Cellular tumor antigen p53 (Homo sapiens) (P04637 whole entry, looked up): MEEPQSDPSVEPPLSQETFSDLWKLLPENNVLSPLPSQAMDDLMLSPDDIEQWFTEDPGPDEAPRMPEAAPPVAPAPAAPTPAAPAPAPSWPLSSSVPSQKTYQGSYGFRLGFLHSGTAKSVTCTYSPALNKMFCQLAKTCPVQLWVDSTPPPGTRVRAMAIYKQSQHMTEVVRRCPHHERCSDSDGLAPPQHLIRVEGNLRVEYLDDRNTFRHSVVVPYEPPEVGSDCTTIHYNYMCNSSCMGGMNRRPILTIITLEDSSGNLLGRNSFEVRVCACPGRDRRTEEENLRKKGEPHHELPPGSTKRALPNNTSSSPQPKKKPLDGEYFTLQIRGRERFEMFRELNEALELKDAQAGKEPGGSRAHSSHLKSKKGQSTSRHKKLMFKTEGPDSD
Method in brief: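 First, HCT116 reporter cells settle for 5 h at 37C. Next, DMSO compound solutions are pinned in (217-fold dilution) and left 16 h. Finally, CCF4-AM substrate is loaded 2 h at room temperature and the 460/530 nm ratio read.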

[2] = TOX21_p53_BLA_p3_viability: Viability Assessment in the Tox21 HCT-116 p53 Agonism Beta-lactamase Assay, Phase 3 (AID 2283593);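 note: cells exposed to compound for 16 h before reading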
Method in brief: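 HCT116 cells, 4000/well, dosed 5 h after plating by pin transfer (217-fold dilution from DMSO stock) and incubated 16 h at 37C, 5% CO2. Viability read as ATP luminescence with CellTiter-Glo after 30 min at room temperature.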

[3] = target: Cellular tumor antigen p53 (Homo sapiens) (UniProt P04637); assay: TOX21_p53_BLA_p3_ratio: Tox21 HCT-116 p53 Agonism Beta-lactamase Assay, Ratio, Phase 3 (AID 2283596)
Method in brief: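 Cells were seeded at 4000/well, rested 5 h at 37C, then dosed with DMSO compound solutions (217-fold dilution) for 16 h. CCF4-AM substrate was loaded for 2 h at room temperature, and the 460/530 nm emission ratio was fitted for gain of signal versus DMSO.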

[4] = TOX21_p53_BLA_p4_viability: Viability Assessment in the Tox21 HCT-116 p53 Agonism Beta-lactamase Assay, Phase 4 (AID 2283597);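 note: hits lower the luminescence signal meaning cytotoxicity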
Method in brief: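 4000 HCT116 cells per well; 5 h attachment; compounds from DMSO, 217-fold dilution; 16 h at 37C. Then CCF4-AM, 2 h RT, followed by CellTiter-Glo, 30 min RT, luminescence. Decrease = cytotoxicity.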

[5] = target: Cellular tumor antigen p53 (Homo sapiens) (UniProt P04637); assay: TOX21_p53_BLA_p5_ratio: Tox21 HCT-116 p53 Agonism Beta-lactamase Assay, Ratio, Phase 5 (AID 2283599)
Method in brief: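 HCT-116 p53-bla cells (4000/well) plated 5 h, dosed with compound (217-fold DMSO dilution) for 16 h at 37 C; CCF4-AM substrate 2 h at room temperature. Activity is the 460/530 nm emission ratio (405 nm excitation), fitted in gain-of-signal direction versus DMSO.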

[6] = TOX21_p53_BLA_p5_viability: Viability Assessment in the Tox21 HCT-116 p53 Agonism Beta-lactamase Assay, Phase 5 (AID 2283600)
Method in brief: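 Decreased CellTiter-Glo luminescence denotes lost viability. Exposure: 16 h at 37C, 5% CO2, with compounds from DMSO stocks diluted 217-fold in wells of 4000 cells.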

[7] = target: Cellular tumor antigen p53 (Homo sapiens) (UniProt P04637); assay: TOX21_p53_BLA_p4_ratio: Tox21 HCT-116 p53 Agonism Beta-lactamase Assay, Ratio, Phase 4 (AID 2283601)
Method in brief: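 HCT-116 p53 beta-lactamase reporter cells (4000/well) preincubated 5 h, then compound (217-fold dilution of DMSO stock) for 16 h at 37C. CCF4-AM substrate added 2 h at room temperature; 460/530 nm emission ratio fitted upward versus DMSO.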

PGR (gene 5241) [8] = target: PGR (gene 5241) (UniProt P06401); assay: TOX21_PR_BLA_Followup_Antagonist_ratio: Tox21 HEK293 Progesterone Receptor (PR) Antagonism Beta-lactamase Follow-Up Assay, Ratio (AID 2283934);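 note: PR-UAS-bla HEK293T cells stimulated with 1 nM R5020 agonist for 16 hr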
Sequence of PGR (gene 5241) (P06401 whole entry, looked up): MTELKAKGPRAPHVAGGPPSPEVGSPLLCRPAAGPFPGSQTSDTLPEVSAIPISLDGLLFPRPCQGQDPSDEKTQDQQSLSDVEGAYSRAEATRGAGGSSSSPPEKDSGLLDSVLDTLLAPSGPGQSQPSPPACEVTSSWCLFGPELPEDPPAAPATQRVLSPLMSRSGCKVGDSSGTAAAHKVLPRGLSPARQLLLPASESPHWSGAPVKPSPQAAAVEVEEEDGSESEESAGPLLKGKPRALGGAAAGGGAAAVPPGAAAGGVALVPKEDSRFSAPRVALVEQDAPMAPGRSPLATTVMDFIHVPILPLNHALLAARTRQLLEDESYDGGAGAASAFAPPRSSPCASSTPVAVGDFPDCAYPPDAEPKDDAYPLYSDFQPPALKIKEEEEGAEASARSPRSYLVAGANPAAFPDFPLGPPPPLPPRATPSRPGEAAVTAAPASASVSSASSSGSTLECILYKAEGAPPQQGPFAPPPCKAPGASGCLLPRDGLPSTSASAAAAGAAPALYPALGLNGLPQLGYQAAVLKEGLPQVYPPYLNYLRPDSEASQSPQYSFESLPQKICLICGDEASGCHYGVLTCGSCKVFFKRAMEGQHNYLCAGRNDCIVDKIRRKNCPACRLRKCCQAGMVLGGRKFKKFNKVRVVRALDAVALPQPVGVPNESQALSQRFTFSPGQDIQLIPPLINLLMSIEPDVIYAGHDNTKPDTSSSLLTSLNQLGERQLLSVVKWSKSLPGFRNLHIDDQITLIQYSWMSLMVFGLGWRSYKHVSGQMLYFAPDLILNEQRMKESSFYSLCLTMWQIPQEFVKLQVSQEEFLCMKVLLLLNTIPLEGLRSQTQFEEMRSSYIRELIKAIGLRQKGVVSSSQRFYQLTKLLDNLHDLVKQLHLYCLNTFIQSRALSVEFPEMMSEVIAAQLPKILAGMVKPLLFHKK
Method in brief: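 Cells are plated, rested 6 hr, then dosed with test compound in DMSO and challenged with 1 nM promegestone. After 16 hr incubation, substrate loading for 2 h at room temperature precedes fluorescence reading; viability is measured in the same wells.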

PGR (gene 5241) [9] = target: PGR (gene 5241) (UniProt P06401); assay: TOX21_PR_LUC_Followup_Agonist: Tox21 HEK293 Progesterone Receptor (PR) Agonism Luciferase Follow-Up Assay (AID 2283937; active = hit-call score of the fitted dose curve at least 0.9, where 1 is the maximum; inactive = score below 0.9)
Method in brief: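 Seed HEK293-PR-A-luc cells, wait 5 h, add compounds in DMSO, incubate 16 h at 37C, add ONE-Glo, read luminescence after 30 min. Activity is increase over DMSO controls; run with a viability counter-screen.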

PGR (gene 5241) [10] = target: PGR (gene 5241) (UniProt P06401); assay: TOX21_PR_LUC_Followup_Antagonist: Tox21 HEK293 Progesterone Receptor (PR) Antagonism Luciferase Follow-Up Assay (AID 2283938);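 note: curve fitted upward as signal gain over DMSO baseline despite antagonist label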
Method in brief: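 HEK293-PR-A-luc cells, 3,000/well, preincubated 5 h at 37C before compound addition in DMSO; 16 h compound exposure at 37C. ONE-Glo luciferase luminescence read after 30 min at room temperature, fitted relative to DMSO baseline.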

[11] = TOX21_PR_LUC_Followup_Agonist_viability: Viability Assessment in the Tox21 HEK293 Progesterone Receptor (PR) Agonism Luciferase Follow-Up Assay (AID 2283941);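 note: loss of signal means cytotoxicity so actives lower viability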
Method in brief: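 Multiplexed viability endpoint of the PR agonist luciferase follow-up: HEK293-PR-A-luc cells treated 16 h at 37C, with viability scored as decrease in CellTiter-Glo ATP signal.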

[12] = target: Thyroid hormone receptor alpha (Rattus norvegicus) + Thyroid hormone receptor beta (Rattus norvegicus) (UniProt P18113+P63059); assay: TOX21_TR_LUC_GH3_Antagonist_Followup: Tox21 GH3 Thyroid Hormone Receptor Antagonism Luciferase Follow-Up Assay (AID 2283942)
Method in brief: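 Luminescence read-out (ONE-Glo, 30 min at room temperature) in GH3 reporter cells challenged with 1.0 nM T3 final. Compounds ran at 92 uM to 5nM over 15 concentrations for 24 h; DMSO served as negative control and baseline.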

THRB (gene 7068) = THRB (gene 7068) (UniProt P10828); assay: TOX21_TRB_BLA_Antagonist_Followup_ratio: Tox21 Thyroid Hormone Receptor beta Antagonism Beta-lactamase (BLA) Follow-Up Assay, Ratio (AID 2283958)
Sequence of THRB (gene 7068) (P10828 whole entry, looked up): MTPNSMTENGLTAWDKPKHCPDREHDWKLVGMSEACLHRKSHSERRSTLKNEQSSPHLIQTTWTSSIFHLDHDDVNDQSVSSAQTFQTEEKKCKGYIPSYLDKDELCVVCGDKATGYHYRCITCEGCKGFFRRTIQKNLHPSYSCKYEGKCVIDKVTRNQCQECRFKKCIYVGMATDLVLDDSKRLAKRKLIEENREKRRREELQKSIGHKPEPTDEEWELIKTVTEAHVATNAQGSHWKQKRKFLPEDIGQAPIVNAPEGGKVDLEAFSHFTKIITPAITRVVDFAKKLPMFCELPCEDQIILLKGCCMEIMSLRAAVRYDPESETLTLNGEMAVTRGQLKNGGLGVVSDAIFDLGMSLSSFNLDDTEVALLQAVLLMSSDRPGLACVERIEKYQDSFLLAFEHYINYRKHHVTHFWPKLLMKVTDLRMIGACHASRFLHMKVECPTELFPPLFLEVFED
Method in brief: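 Cells were plated and allowed to attach for 5 h, then dosed with compounds in DMSO at 11 concentrations for 18 h at 37C. Beta-lactamase reporter activity was measured via CCF4-AM FRET as the 460:530 nm ratio.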

[13] = TOX21_TRB_BLA_Antagonist_Followup_viability: Viability Assessment in the Tox21 Thyroid Hormone Receptor beta Antagonism Beta-lactamase (BLA) Follow-Up Assay (AID 2283961)
Method in brief: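 HEK293T cells with GAL4-human TRβ LBD and UAS-bla reporter, 3,000 cells/well in 2% charcoal-stripped FBS medium; 11-point concentrations in triplicate, 18 h at 37C. Viability from ATP by CellTiter-Glo luminescence, 30 min RT, same plates.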

THRA (gene 7067) = THRA (gene 7067) (UniProt P10827); assay: TOX21_TRA_COA_Antagonist_Followup_ratio: Tox21 Thyroid Hormone Receptor alpha Antagonism through Coactivator Recruitment Follow-Up Assay, Ratio (AID 2283953)
Sequence of THRA (gene 7067) (P10827 whole entry, looked up, the tested form may be a part): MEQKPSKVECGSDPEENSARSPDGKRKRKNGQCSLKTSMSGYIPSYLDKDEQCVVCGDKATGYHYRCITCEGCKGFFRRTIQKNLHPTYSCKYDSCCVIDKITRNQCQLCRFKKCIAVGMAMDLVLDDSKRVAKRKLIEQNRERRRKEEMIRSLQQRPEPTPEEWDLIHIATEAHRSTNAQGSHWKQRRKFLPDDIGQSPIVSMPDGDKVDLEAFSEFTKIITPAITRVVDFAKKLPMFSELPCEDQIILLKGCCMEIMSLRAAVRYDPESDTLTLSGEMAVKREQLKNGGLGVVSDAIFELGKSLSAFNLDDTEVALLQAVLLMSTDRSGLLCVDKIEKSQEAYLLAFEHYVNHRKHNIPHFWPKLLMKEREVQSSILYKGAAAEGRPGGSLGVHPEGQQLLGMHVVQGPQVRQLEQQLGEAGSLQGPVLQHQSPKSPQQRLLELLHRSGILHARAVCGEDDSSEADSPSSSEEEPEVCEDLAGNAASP
Method in brief: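 GST-TRα LBD 2.5 nM, BSA 0.10%, + cpd; then FITC-SRC-2 peptide 200 nM + Tb-anti-GST Ab 2 nM. TR-FRET ratio 520/495 nm. Norm: DMSO = 0%, T3 = 100%.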

[14] = TOX21_p53_BLA_p2_viability: Viability Assessment in the Tox21 HCT-116 p53 Agonism Beta-lactamase Assay, Phase 2 (AID 2283591);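 note: actives lower the ATP signal meaning cytotoxicity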
Method in brief: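 HCT116 p53-bla cells, 4000/well, dosed after 5 h plating (217-fold dilution of DMSO stocks) and incubated 16 h at 37C. Viability taken as cellular ATP by CellTiter-Glo luminescence after 30 min RT; signal loss marks cytotoxicity.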

[15] = UKN5_HCS_SBAD2_neurite_outgrowth: University of Konstanz (UKN) Leist Lab Neurite Outgrowth Assay in human iPSC-derived immature Dorsal Root Ganglia Neurons (UKN5) (AID 2284070; active = hit-call score of the fitted dose curve at least 0.9, where 1 is the maximum; inactive = score below 0.9); conditions: actives raise or lower the signal
Method in brief: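 Thaw, seed on Matrigel (100.000 cells/cm2), dose 1 h later; at 23 h live-stain with H-33342 and calcein-AM for 60 min; image at 24 h. Neurite area fitted bidirectionally vs DMSO.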

[16] = UKN4_HCS_LUHMES_neurite_outgrowth: University of Konstanz (UKN) Leist Lab Neurite Outgrowth Assay in human LUHMES cells (UKN4) (AID 2284206; active = hit-call score of the fitted dose curve at least 0.9, where 1 is the maximum; inactive = score below 0.9); conditions: actives raise or lower the signal
Method in brief: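 Human LUHMES cells were differentiated for two days, replated and treated with chemicals for 24 h. Neurite outgrowth was quantified as calcein-stained neurite area by HCS imaging, fitted bidirectionally relative to DMSO.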

[17] = UKN4_HCS_LUHMES_cell_viability: Viability Assessment in the University of Konstanz (UKN) Leist Lab Neurite Outgrowth Assay in human LUHMES cells (UKN4) (AID 2284232; active = hit-call score of the fitted dose curve at least 0.9, where 1 is the maximum; inactive = score below 0.9)
Method in brief: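 Cells switched to differentiation medium at day 0, replated on day 2 in medium lacking cAMP and GDNF, and compound-treated once attached. Live staining began 23.5 h later, imaging followed at 24 h.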

[18] = UKN2_HCS_IMR90_cell_viability: Viability Assessment in the University of Konstanz (UKN) Leist Lab Neural Crest Cell Migration Assay in human induced IMR90 Pluripotent Stem Cells (UKN2) (AID 2284233; active = hit-call score of the fitted dose curve at least 0.9, where 1 is the maximum; inactive = score below 0.9;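 note: cells exposed to compound for 24 h after a 24 h migration phase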)
Method in brief: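 Viability read as calcein-AM fluorescence by high-content imaging, Hoechst co-stain, 30 min. Human iPSC (IMR90) neural crest cells had migrated 24 h into stopper-defined gaps before 24 h chemical exposure. Fitted bidirectionally relative to DMSO.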

Measured: AC50

CNC(C)CC1CCCCC1 (configuration not stated)
inactive: [1] | [2] | [3] | [4] | [5]

CC[C@]1(O)CC[C@H]2[C@@H]3CCC4=CCCC[C@@H]4[C@H]3CC[C@@]21C
inactive: [2] | [4] | [6] | PGR (gene 5241) [8] | PGR (gene 5241) [10] | [11] | [12] | [13]
active: [1] 3.73 µM | [3] 3.62 µM | [5] 7.06 µM | [7] 7.04 µM | PGR (gene 5241) [9] 0.0421 µM | THRB (gene 7068) 11.6 µM

CCCCCCCCCCOC(=O)c1ccccc1C(=O)OCCCCCCCCCC
inactive: [1] | [2] | [3] | [5]

COC1=CC=C2[C@H]3Cc4ccc(OC)c5c4[C@@]2(CCN3C)[C@H]1O5
inactive: [1] | [2] | [3] | [4] | [5] | [6] | [7]

CN(C)C(=O)Nc1cccc(OC(=O)NC(C)(C)C)c1
inactive: [1] | [2] | [3]

CC(=O)[C@H]1CC[C@H]2[C@@H]3CC[C@@H]4C[C@H](O)CC[C@]4(C)[C@H]3CC[C@]12C
inactive: [1] | [2] | [3] | [4] | [5] | [6] | [7] | [12] | THRA (gene 7067) | THRB (gene 7068) | [13]

CC1N=C(N)OC1c1ccccc1 (configuration not stated)
active: [4] 26 µM
inactive: [1] | [2] | [3] | [6] | [7]

CN1C(=O)[C@@H](NC(=O)c2cc3ccccc3[nH]2)N=C(c2ccccc2)c2ccccc21
inactive: [1] | [2] | [3] | [4] | [5] | [7] | [12] | THRA (gene 7067) | [13]
active: THRB (gene 7068) 10.7 µM

BrCC(Br)(Br)Br
inactive: [2] | [4] | [5] | [6] | [7]
active: [1] 84.7 µM | [3] 13.1 µM

CC1CN1 (configuration not stated)
inactive: [1] | [2] | [3] | [4]

CN1CC[C@]23c4c5ccc(O)c4O[C@H]2[C@@H](O)C=C[C@H]3[C@H]1C5
inactive: [14] | [6] | [15] | [16] | [17] | [18]

C[C@]12CC[C@H]3[C@@H](CC=C4C[C@@H](O)CC[C@@]43C)[C@@H]1CC[C@@H]2O
inactive: [1] | [3] | [5] | [6]
active: [2] 43.5 µM
